Screens: PubChem BioAssay, several laboratories
Pyk2 oligo antag – antagonists of Pyk2 self-association, primary screen, Q293 cells, FERM NanoBiT luminescence, HTS. hits give low values. z-score (the deposit names both 25 µM and 10 µM). 99,000 compounds, 0.83% hits. AID 1347419, 2020;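 active = Z-score of -3 or lower, scaled per plate to the spread of control and sample wells; inactive = z-score above -3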;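 also: negative z-score means lost luminescence so less FERM oligomerization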
PLK1 PBD inh – Plk1 polo box domain binding inhibitors, primary screen, biochemical, fluorescence polarization | Serine/threonine-protein kinase PLK1 (Homo sapiens), P53350 | 97,000 compounds, 0.13% hits | inhibition, %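 (tested at about 20 µM)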 | Plk1 PBD phosphopeptide binding; in the data active = inhibition above about 34%, passing the limit was not always enough
Cav32 inh – Cav3.2 calcium influx blockers – cell-based, Fluo-4 calcium fluorescence, FDSS, MLSMR library, primary screen; 100,000 compounds, 4% hits; B-score at 10 µM; Cav3.2-expressing cells; hits give low values; AID 449739, 2010; Voltage-dependent T-type calcium channel subunit alpha-1H (Homo sapiens), O95180;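 active = single-dose well whose peak fluorescence ratio is a statistical outlier from its plate by either plate-standardised score or position-corrected B-score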
PLK1 kinase inh – human PLK1 kinase inhibitors, primary screen, biochemical, TR-FRET; Serine/threonine-protein kinase PLK1 (Homo sapiens), P53350; recombinant PLK1 kinase, TR-FRET peptide phosphorylation; inhibition, % at 10 µM; 97,000 compounds, 0.53% hits; AID 619, 2007;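 active = inhibition of 50% or more in the single-concentration screen; inactive = inhibition below 50%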;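 also: 0% = DMSO max control and 100% = H-89 dihydrochloride min control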
sdo1 growth – growth rescue of sdo1-depleted yeast, primary screen, S. cerevisiae, bone marrow failure model. AID 817, 2007. z-score at 10 µM. S. cerevisiae sdo1-depleted JHY4D growth rescue, OD600 30 h; hits give high values; pdr5 snq2 efflux-pump mutant strain. 140,000 compounds, 0.21% hits;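 active = z-score above 3 at both the 24 hr and the 30 hr optical density reads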;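 also: z-score against mean and SD of all compound wells on the same plate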
DAT uptake mod – changed hDAT dopamine uptake under cocaine IC80, either direction, primary screen, cocaine antagonist project, cell-based, LLC-PK1 hDAT, [14C]-dopamine uptake, MLSMR | Sodium-dependent dopamine transporter (Homo sapiens), Q01959 | LLC-PK1 hDAT cells, [14C]-dopamine uptake with cocaine IC80; actives deviate in either direction | B-score at 10 µM | 110,000 compounds, 1.3% hits;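 active = Z score or B-score, a plate-position-corrected score, falls beyond the plate's 99.7% confidence bounds, in either direction; inactive = both scores lie inside the 99.7% bounds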;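 also: scored against the spread of the other compound wells on the same plate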
Active calls of the source: *; . = no result shown; [ ] = dose if it differs, or a comment. Hits are enriched below; roughly 4.7% of the tested compounds scored in any of these assays.

SMILES | Pyk2 oligo antag | PLK1 PBD inh | Cav32 inh | PLK1 kinase inh | sdo1 growth | DAT uptake mod
COc1ccc(C2C3=C(CC(C)(C)CC3=O)Oc3ncn(Cc4ccccc4)c(=N)c32)cc1 (stereo not given) | -3.7* | 28 | -0.83 | -3 | -1.6 | 1.3
CCCCN(CCCC)CCCNC(=O)C12CN(Cc3ccccc3)CC1C(c1cccc([N+](=O)[O-])c1)=NO2 (stereo not given) | . | 1 | -3.2* | -5 | 0.55 | 0.13
CC(C(=O)N1c2ccccc2Sc2ccccc21)n1nnc(-c2cccs2)n1 (stereo not given) | -2 | 3 | -7* | 2 | -1.7 | -0.52
COC(=O)C1=C(N)Oc2cc(C)n(CC3CCCO3)c(=O)c2C1c1ccccc1 (stereo not given) | -0.35 | -8 | -0.15 | 5 | -0.81 | 0.035
O=C(NC1CC1)c1c[nH]c2ccc(S(=O)(=O)Nc3cccc(C(F)(F)F)c3)cc2c1=O | -1.9 | 1 | -5.6* | 0 | 0.84 | 0.01
Cc1cc(C(=O)N[C@@H](c2ccccc2)[C@]2(C)C[C@H]2[C@@H](C)C(=O)Nc2ccc3ccccc3c2)no1 | . | . | -4.6* | . | -0.71 | 1.8
CCCOc1ccc(C(=O)C(CN2CCOCC2)c2ccccc2)cc1 (stereo not given) | -1.1 | 12 | -1.2 | -6 | -2.3 | 0.37
CCNC(=O)c1ccc2c(c1)C1C3CCC(C3)C1C(c1ccccc1)N2 (stereo not given) | . | . | . | . | -1.4 | .
COc1cccc(-c2nnc(SCC(=O)NCc3ccc4c(c3)OCO4)n2Cc2ccco2)c1 | -0.21 | 12 | -4.6* | -5 | -0.67 | 1.3
O=C(COC(=O)c1cccc(S(=O)(=O)N2CCCCC2)c1)NC1CCCc2ccccc21 (stereo not given) | . | . | . | . | -1.1 | .
CCCc1nc2ccccc2n1CCOC | 0.12 | 14 | -0.0066 | 1 | 0.86 | 0.0082
CC(c1ccc(Br)cc1)N1CC23C=CC(O2)C(C(=O)O)C3C1=O (stereo not given) | . | 30 | -0.24 | -13 | 1.8 | -0.19
CC(Sc1nc(NCc2ccccc2)nc(N(C)C)n1)C(=O)Nc1ccccc1 (stereo not given) | -1.8 | -24 | -3.4* | -4 | -1.4 | -0.63
COc1cccc(C(=O)Nc2cc3c(cc2C(C)=O)OCCO3)c1 | . | . | . | . | -0.01 | .
O=C(Nc1ccccc1)N1CC=C(c2ccccc2)CC1 | . | -3 | -0.99 | 1 | -1.5 | -0.4
O=C(Nc1ccc2oc(=O)ccc2c1)c1cccnc1Cl | 0.44 | 9 | -0.041 | 0 | 0.43 | 0.013
CCCCOc1ccc(CNC(=O)NS(=O)(=O)c2ccc(OCC(C)C)cc2)cc1 | 1.9 | -5 | -5.3* | -15 | -0.43 | 0.18
O=C(Nc1cccc2cccnc12)C1CCCC1 | 0.38 | . | . | . | 0.81 | .
Cn1c(COc2ccccc2)nnc1SCc1nc2ccccc2[nH]1 | 0.3 | 4 | 0.18 | 1 | 0.01 | -0.51
O=C1c2ccccc2C(Nc2ccc3c(c2)OCO3)N1Cc1ccco1 (stereo not given) | . | -19 | -2.5 | -2 | -0.31 | 0.15
CC1(C)CC(=O)C2=C(C1)OC1=C(C(=O)CC(C)(C)C1)C2c1ccc(O)cc1O | -0.77 | -1 | -4.7* | -17 | -0.07 | -1.1
Cn1c(=O)c(C(=O)Nc2ncccc2O)c(O)c2ccccc21 | -1.2 | . | 0.17 | . | -1.7 | 2.2*
O=C(COc1cccnc1[N+](=O)[O-])Nc1ccc2c(c1)OC(F)(F)O2 | . | . | . | . | 0.87 | .
COc1ccc(-c2nnc(SCc3nnc(-c4ccc(Cl)cc4)o3)n2-c2ccccc2)cc1 | 1.3 | -6 | -8.4* | -2 | -1.2 | 0.5
CCCc1nc2ccccc2c(=O)n1/N=C/c1c(C)[nH]n(-c2ccc(C)cc2)c1=O | -0.78 | 4 | -3.8* | -2 | 0.98 | 0.031
SMILES | Pyk2 oligo antag | PLK1 PBD inh | Cav32 inh | PLK1 kinase inh | sdo1 growth | DAT uptake mod
COC(=O)C(NC(=O)COc1ccccc1)(Nc1nc2c(s1)CCCC2)C(F)(F)F (stereo not given) | -0.28 | 7 | -6.3* | -15 | -0.33 | 0.45
Cc1cccnc1Nc1nc(-c2ccc(O)cc2O)cs1 | 0.49 | 15 | -0.49 | 10 | -2.4 | 5.4*
COc1ccc(Cl)cc1C(=O)NC(=S)Nc1cc(-c2nc3ccccc3[nH]2)ccc1C | 0.62 | -18 | -4.8* | -8 | -1.3[7 µM] | 0.78
CCC(=O)NCCC(c1ccco1)c1ccccc1OC (stereo not given) | -0.42 | 27 | 0.88 | -17 | 0.18 | 0.19
Clc1ccc(Cn2nnc(-c3ccccc3)n2)cc1 | -0.67 | 15 | -1.3 | -7 | -0.21 | -0.24
CCN(CC)c1ccc(C2N(C(=O)N3CCOCC3)CCN2S(=O)(=O)c2ccc(C)cc2)cc1 (stereo not given) | 0.2 | -1 | -4.1* | -29 | 0.57 | 0.0068
O=C(CN(C(=O)Cn1nnc(-c2cccs2)n1)c1ccc2c(c1)OCCO2)NC1CCCCC1 | -0.71 | -10 | -4.1* | -4 | 0.26 | 1.1
COc1c(C(O)CC(C)C)ccc2c1C(=O)OCc1cc(C)cc(O)c1O2 (stereo not given) | . | . | -2.9 | . | . | 0.84
CCN(CC)c1ccc2c(c1)OC(N)=C(C#N)C2c1cccnc1 (stereo not given) | -2.2 | -65 | -11* | -14 | -0.24 | -1.8
COc1ccc(S(=O)(=O)Nc2cc(C)c(O)cc2C(C)C)cc1 | -1.2 | 10 | -1.3 | -1 | 0.23 | 2.6
OC12CCCCC1C(c1ccc3c(c1)OCO3)N(Cc1ccc(F)cc1)CC2 (stereo not given) | 0.6 | 16 | -5.9* | 0 | -0.06 | 0.64
CC1=Nn2c(nnc2-c2n[nH]c3c2CCC3)SC1 | -0.23 | 13 | 0.79 | 3 | 0.09 | -8*
C=CCOC(=O)C1=C(C)NC(SC)=C(C#N)C1c1ccc(OCC)cc1 (stereo not given) | -3.1* | 10 | -3.4 | -1 | -0.22 | 0.46
COC(=O)c1ccc(CSc2nc3c(c(=O)n2-c2ccccc2)SCC3)o1 | . | . | -1.3 | . | -0.54 | -0.25
CCCCNC(=O)NS(=O)(=O)c1ccc(C)cc1 | . | . | 0.072 | . | -0.65 | -0.054
Cc1cc2cc(C(c3nnnn3Cc3ccco3)N3CCc4ccccc4C3)c(=O)[nH]c2cc1C (stereo not given) | -0.89 | 9 | 0.34 | -16 | -0.78 | 3.9*
O=C(COc1ccccc1)NCc1nnc2c3ccccc3c(-c3ccccc3)nn12 | . | . | . | . | -0.46 | .
O=C(CN(Cc1ccco1)C(=O)c1ccccc1)Nc1ccc(Cl)c(Cl)c1 | -3.7* | 13 | -8.7* | -5 | -1.6 | 0.44
COc1cccc(-c2nc(CS(=O)(=O)CC(=O)NCCC(C)C)c(C)o2)c1 | . | -12 | -3.1 | -6 | 0.43 | 0.0059
COc1cc(OC)c(NC(=O)CCNC(=O)Cn2ccc3ccccc3c2=O)cc1Cl | -0.47 | 0 | -1.6 | 2 | 0.18 | -0.94
CCCCN1CNC(=S)N(c2ccc(C(=O)OCC)cc2)C1 | . | . | . | . | -0.29 | .
CN=C(NC#N)SCC(=O)c1ccc(Cl)cc1Cl | -2.2 | 9 | -0.15 | 62* | 1.4 | 1.2
Fc1ccc(C(c2ccc(F)cc2)N2CCN(C/C=C/c3ccccc3)CC2)cc1 | . | . | -4.5* | . | -2.5 | -0.53
